Screens: PubChem BioAssay, several laboratories
A selection: hits, their analogues and other compounds. The true share with any hit is near 1.6%.
PrP 5UTR inh = inhibition of PrP 5' UTR reporter expression. cell-based PrP 5' UTR mRNA reporter, plate reader. inhibition, % (test concentration not listed). 340,000 tested, 0.35% active; in the data active means inhibition above about 52%
SARS 3CLpro inh = SARS-CoV 3CLpro protease inhibitors, primary screen, biochemical, quenched FRET; recombinant SARS-CoV 3CLpro, quenched FRET peptide cleavage; inhibition, % at 6 µM; 290,000 tested, 0.14% active; in the data active means inhibition above about 12%
SSB-PriA inh = inhibitors of Klebsiella pneumoniae PriA binding to SSB C-terminal tail, primary screen, biochemical, AlphaScreen; AlphaScreen SSBct-PriA binding, biotinylated peptide; inhibition, % at 33 µM; 430,000 tested, 0.6% active; in the data active means inhibition mostly above about 37%, no sharp cut-off; inactive means mostly below about 20%
BH1578 lux ind = inducers of Vibrio cholerae quorum light production without autoinducers, primary screen, BH1578 luxS cqsA deficient, single point; activation, % at 18.7 µM; V. cholerae BH1578 lux reporter, luminescence, 6 h; 350,000 tested, 0.16% active; in the data active means activation mostly above about 9.7%, no sharp cut-off
PfHsp40 rescue = rescue of yeast from PfHsp40 toxicity, primary screen, S. cerevisiae, ATP luminescence; S. cerevisiae expressing PfHsp40, growth rescue; growth rescue, % at 12.5 µM; 340,000 tested, 0.68% active; AID 504582, 2011; in the data active means growth rescue above about 28%, passing the limit was not always enough;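 further: yeast W303a lacking pdr1 and pdr3 grown in galactose medium; growth measured after three days at 30 °C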
PrPC surface inh = inhibitors of human cell surface prion protein PrPC, primary screen, cell-based, TR-FRET; Major prion protein (Homo sapiens), P04156; TR-FRET read-out; inhibition, % at 13.8 µM; 370,000 tested, 0.43% active; in the data active means inhibition above about 24%
A number is an active result; n = inactive; x = no result given; ! = not active in a repeat.

SMILES	PrP 5UTR inh	SARS 3CLpro inh	SSB-PriA inh	BH1578 lux ind	PfHsp40 rescue	PrPC surface inh
CCOc1cc(C)c(Cl)cc1S(=O)(=O)NC1CC(C)(C)NC(C)(C)C1	n	n	n	n	n	n
Cc1nc(C)c(C(=O)Nc2nc(-c3ccccn3)cs2)s1	x	x	157	x	x	x
O=C(Nc1cccc2ccccc12)c1ccc(-n2cnnn2)cc1	x	x	n	x	x	x
Cc1cc2cc(CN(Cc3ccc4c(c3)OCO4)C(=O)c3cnccn3)c3nnnn3c2cc1C	n	n	39	n	n	n
COc1ccc2nc(NN=C(C)c3ccccn3)cc(C)c2c1	n	x	n	n	784	n
c1ccc2c(c1)[IH]c1ccccc1-2	n	x	n	n	n	35.3
COCCN=c1scc(-c2cc(OC)ccc2OC)n1N=Cc1c[nH]c2ccccc12	x	x	66	x	x	x
O=P1(c2ccccc2)Nc2ccccc2N1c1ccccc1 (configuration not stated)	n	x	57.0	n	n	n
COc1c(O)c(=O)n2c3ccccc3c3ccnc1c32	n	x	n	n	66	n
COc1ccc2c(c1)S/C(=C\C(=O)c1ccncc1)N2C	n	n	n	n	174	n
C=CCc1cccc(/C=N/NC(=O)c2ccccc2OC)c1O	n	n	x	n	49.5	n
COC(=O)C1=C(c2ccc(S(C)(=O)=O)cc2)C[C@@H]2CC[C@H]1N2C(=O)N1CCCCC1	n	x	n	n	78	n
Cc1cc2cc(CNC(=O)Nc3ccccc3)ccc2[nH]1	n	n	44.0!	n	n	n
CC(C)(C)c1ccc(C(=O)NNC(=S)NC(=O)c2cccnc2)cc1	n	n	n	n	109	n
CCc1ccc(OCCS(=O)(=O)NCCn2cnc(C)c(C)c2=O)cc1	x	x	n	x	x	x
CC(Sc1ccccn1)C(=O)Nc1ccc2c(c1)OCCO2 (configuration not stated)	n	x	n	n	n	n
Cc1noc(C2CCN(C(=O)CCCc3ccccc3)CC2)n1	x	x	n	x	x	x
CCOc1cc(-c2cccc(Cl)c2)nc2ccc(C(=O)N3CCN(c4ccc(C)cc4C)CC3)cc12	x	x	n	x	x	x
O=C(O)c1ccccc1	n	x	n	n	n	n
COc1ccc(CC(=O)Nc2c3c(nn2C(C)(C)C)CSC3)cc1OC	x	x	n	x	x	x
Nc1c(Cl)ncnc1N/N=C/c1ccc(O)cc1	n	n	x	n	n	n
CC(C)Cn1c(N)c(C(=O)COC(=O)C2CCCCC2)c(=O)n(C)c1=O	n	n	n	n	n	n
CN(C)C1(CN=Cc2cc(Cl)cc([N+](=O)[O-])c2O)CCCCC1	n	n	n	n	42	n
COCCn1nc(CNC(=O)c2cc(C)cs2)cc1-c1ccco1	x	x	n	x	x	x
Cn1nnnc1SCSc1nnnn1C	n	n	n	x	n	n
SMILES	PrP 5UTR inh	SARS 3CLpro inh	SSB-PriA inh	BH1578 lux ind	PfHsp40 rescue	PrPC surface inh
Cc1cc(C)cc(-n2nc3c(c2NC(=O)c2ccc(N4C(=O)CCC4=O)cc2)CSC3)c1	x	x	n	x	x	x
CCN(CC)C(=O)Oc1ccc2cc(Br)ccc2c1Br	x	x	n	x	x	x
Cc1ccc2sc(N(CCN(C)C)C(=O)c3ccc4c(c3)OCCO4)nc2c1C	x	x	40	x	x	x
c1ccc(CCNc2nc(-c3ccccn3)cs2)cc1	n	n	n	n	n	n
Cn1c(=O)c(N)c2c3c(c(Br)ccc31)C(=O)c1ccccc1-2	n	n	42	n	n	n
O=C(CSc1ccc(-c2ccc(-n3cccn3)cc2)nn1)Nc1nccs1	x	x	n	x	x	x
CCCCC(Sc1ccc2nnc(-c3ccccn3)n2n1)C(=O)O (configuration not stated)	x	x	94	x	x	x
Nc1nonc1-n1nnc(C(=O)N/N=C/c2cccc(F)c2)c1CN1CCCC1	n	x	x	28.1	n	n
Cc1ccc(S(=O)(=O)N=C(Nc2c(C)n(C)n(-c3ccccc3)c2=O)c2ccc(Cl)cc2)cc1	x	x	n	x	x	x
COc1ccccc1NC(=S)NC(=O)c1cc(OC)c(OC)c(OC)c1	x	x	n	x	x	x
CC(=NNc1nc2ccccc2o1)c1ncccn1	n	x	101	x	n	n
COc1ccc(CCC(=O)NC(C)C)cc1	n	n	n	n	39.1	n
O=C(c1sc2ncccc2c1-n1cccc1)N1CCN(c2ccccc2Cl)CC1	x	x	n	x	x	x
CSc1ncccc1C(=O)N1CCC(CNS(=O)(=O)c2cc(C)c(C)cc2C)CC1	x	x	n	x	x	x
COc1ccccc1Nc1cc(C(=O)NCCCN2CCOCC2)c2ccccc2n1	n	n	n	n	68.3	n
O=[N+]([O-])c1cc(CN2CCN(c3ccccc3)CC2)c(O)c2ncccc12	n	n	n	n	n	n
